CYP2C9 inhib: blocks human cytochrome P450 2C9 | P11712 | CYP2C9 Supersomes, luciferin-H conversion, luminescence | inhibition, % at 5 µM | actives 20% (n = 96,000) | AID 777;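 active = blocking of liver enzyme CYP2C9 beyond about 50% at 5 µM, limit read from the data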
CYP2C19 act: activators of human cytochrome P450 2C19 | P33261 | recombinant CYP2C19, luciferin-H EGE luminescence; stronger effect = higher value; 0 = fully inhibited enzyme, 1 = untreated enzyme | 96,000 tested, under 10 active | activation factor at 5 µM;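 active = activation factor of at least 2 at 5 µM in the primary screen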
Target sequence (P33261 whole entry, looked up): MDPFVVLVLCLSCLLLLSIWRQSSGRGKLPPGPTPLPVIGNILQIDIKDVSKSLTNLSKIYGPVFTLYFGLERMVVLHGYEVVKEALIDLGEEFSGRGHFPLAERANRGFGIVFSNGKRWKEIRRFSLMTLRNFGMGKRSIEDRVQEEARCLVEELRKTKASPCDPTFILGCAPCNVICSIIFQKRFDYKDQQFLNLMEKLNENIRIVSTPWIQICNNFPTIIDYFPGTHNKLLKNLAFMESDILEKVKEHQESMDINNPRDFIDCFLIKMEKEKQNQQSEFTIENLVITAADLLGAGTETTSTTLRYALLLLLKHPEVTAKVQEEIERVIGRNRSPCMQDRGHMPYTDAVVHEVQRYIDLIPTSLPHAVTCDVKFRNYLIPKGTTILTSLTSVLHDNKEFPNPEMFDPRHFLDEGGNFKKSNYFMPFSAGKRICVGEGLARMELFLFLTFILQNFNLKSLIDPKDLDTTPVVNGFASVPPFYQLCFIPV
Cav32 inh: blocks human Cav3.2 T-type calcium channel; AID 449739; B-score at 10 µM; Cav3.2-expressing cells, Fluo-4 calcium fluorescence FDSS; stronger effect = lower value; actives 4% (n = 100,000); O95180;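 active = single-dose well whose peak fluorescence ratio is a statistical outlier from its plate by either plate-standardised score or position-corrected B-score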
Pyk2 oligo antag: antagonists of human Pyk2 oligomerization | z-score (the deposit names both 25 µM and 10 µM) | actives 0.83% (n = 99,000) | Q293 cells, Pyk2 FERM NanoBiT luminescence; stronger effect = lower value | AID 1347419;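 active = Z-score of -3 or lower, scaled per plate to the spread of control and sample wells; inactive = z-score above -3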;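 also: negative z-score means lost luminescence so less FERM oligomerization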
CYP2C19 inh: human CYP2C19 inhibition; P33261; CYP2C19 Supersomes, luciferin-H EGE luminescence, 30 min; actives 21% (n = 96,000); inhibition, % at 5 µM;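 active = CYP2C19 inhibition above a set limit at 5 µM in the primary screen, cut at about 50% in these data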
CYP2C9 act: activators of human CYP2C9; P11712; recombinant CYP2C9, luciferin-H conversion, luminescence; stronger effect = higher value; factor 1 = untreated enzyme, 0 = blocked; activation factor at 5 µM; actives 1.4% (n = 96,000);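 active = activation factor of 2 or more for CYP2C9 at a 5 µM dose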
Numbers stand for hits. Compounds with a hit are over-represented: about 27% of the library has one in this group of screens.

`CC(C)CNC(=O)c1cccc(NC(=O)C2CCCO2)c1` (centres undefined) gave CYP2C9 inhib inactive, CYP2C19 act inactive, Cav32 inh inactive, Pyk2 oligo antag inactive, CYP2C19 inh inactive and CYP2C9 act inactive.
`O=C(C1CCN(S(=O)(=O)N2CCC3(CC2)OCCO3)CC1)N1CCC(Cc2ccccc2)CC1` gave CYP2C9 inhib 76, CYP2C19 act inactive, Cav32 inh inactive, Pyk2 oligo antag inactive, CYP2C19 inh 58 and CYP2C9 act inactive.
CCOCCn1c(SCc2ccc(F)cc2)nc2c1c(=O)[nH]c(=O)n2C was read as CYP2C9 inhib inactive, CYP2C19 act inactive, Cav32 inh inactive, CYP2C19 inh inactive and CYP2C9 act inactive.
`CC(C)(C)n1ncc2c(=O)n(CC(=O)N3CCN(c4ccccc4)CC3)cnc21` gave CYP2C9 inhib inactive, CYP2C19 act inactive, Cav32 inh inactive, CYP2C19 inh inactive and CYP2C9 act inactive.
C=CCOc1ccccc1/C=N/O was read as CYP2C9 inhib inactive, CYP2C19 act inactive, Cav32 inh inactive, Pyk2 oligo antag inactive, CYP2C19 inh inactive and CYP2C9 act inactive.
O=C(Nc1ccc2c(c1)CCC2)C1CCN(c2c3c(nc4ncnn24)CCC3)CC1 was read as CYP2C9 inhib inactive, CYP2C19 act inactive, Cav32 inh 2.82, Pyk2 oligo antag inactive, CYP2C19 inh inactive and CYP2C9 act inactive.
For COc1cccc(NC(=O)N(CCCN2CCOCC2)C(C)c2cc3ccccc3o2)c1 (centres undefined) the results were CYP2C9 inhib 52, CYP2C19 act inactive, Cav32 inh inactive, Pyk2 oligo antag inactive, CYP2C19 inh inactive and CYP2C9 act inactive.
Cc1cc(C)cc(NC(=O)c2nnn(Cc3cc(C)ccc3C)c2N)c1 was read as CYP2C9 inhib 68, CYP2C19 act inactive, Cav32 inh inactive, CYP2C19 inh inactive and CYP2C9 act inactive.
For COC(CNC(=O)c1cccc2c1C(=O)N(Cc1cccnc1)C2)OC the results were CYP2C9 inhib inactive, CYP2C19 act inactive, Cav32 inh inactive, Pyk2 oligo antag inactive, CYP2C19 inh 50 and CYP2C9 act inactive.
For CCCc1cc(=O)oc2cc(C)cc(OCC(=O)O)c12 the results were CYP2C9 inhib inactive, CYP2C19 act inactive, Cav32 inh inactive, Pyk2 oligo antag inactive, CYP2C19 inh inactive and CYP2C9 act inactive.
`Cc1c(C)n(C(=O)CSc2nccn2C)c2ccccc12` gave CYP2C9 inhib inactive, CYP2C19 act inactive, Cav32 inh inactive, Pyk2 oligo antag inactive, CYP2C19 inh 79 and CYP2C9 act inactive.
`CC(=O)Oc1ccccc1C(=O)Oc1ccc(/C=N/n2cnnc2)cc1` gave CYP2C9 inhib 95, CYP2C19 act inactive, Cav32 inh inactive, Pyk2 oligo antag inactive, CYP2C19 inh inactive and CYP2C9 act inactive.
O=C(CCn1c(=O)oc2ccccc21)NCCN1CCc2ccccc2C1 was read as CYP2C9 inhib inactive, CYP2C19 act inactive, Cav32 inh inactive, Pyk2 oligo antag inactive, CYP2C19 inh inactive and CYP2C9 act inactive.
Screening O=C1CC(O)(C(F)(F)F)Oc2c1ccc1ccccc21 (centres undefined) returned CYP2C9 inhib 96, CYP2C19 act inactive, Cav32 inh -4.3, Pyk2 oligo antag inactive, CYP2C19 inh 84 and CYP2C9 act inactive.
Screening COc1ccccc1NC(=O)c1csc2c1CCCC2 returned CYP2C9 inhib inactive, CYP2C19 act inactive, Cav32 inh inactive, Pyk2 oligo antag inactive, CYP2C19 inh inactive and CYP2C9 act 2.4.
Screening Cc1ccc(-c2ccc(=O)n(CC(=O)N3CCN(c4cc(Cl)ccc4C)CC3)n2)cc1 returned CYP2C9 inhib inactive, CYP2C19 act inactive, Cav32 inh inactive, Pyk2 oligo antag inactive, CYP2C19 inh inactive and CYP2C9 act inactive.
O=c1cc(-c2ccccc2)n(S(=O)(=O)c2ccccc2)o1 was read as CYP2C9 inhib inactive, CYP2C19 act inactive, Cav32 inh inactive, Pyk2 oligo antag inactive, CYP2C19 inh 52 and CYP2C9 act inactive.
For CC(C)CC(=O)Nc1ccc(F)c(Cl)c1 the results were CYP2C9 inhib inactive, CYP2C19 act inactive, Cav32 inh inactive, Pyk2 oligo antag inactive, CYP2C19 inh inactive and CYP2C9 act inactive.
Screening Cc1c(NC(=O)Cn2nc(C(=O)O)c3ccccc3c2=O)c(=O)n(-c2ccccc2)n1C returned CYP2C9 inhib inactive, CYP2C19 act inactive, Cav32 inh inactive, Pyk2 oligo antag -4, CYP2C19 inh inactive and CYP2C9 act inactive.
O=C(NCc1ccco1)c1cc2nc(C3CC3)cc(C(F)(F)F)n2n1 was read as CYP2C9 inhib inactive, CYP2C19 act inactive, Pyk2 oligo antag inactive, CYP2C19 inh inactive and CYP2C9 act inactive.
`CC(Oc1ccccc1)C(=O)Nc1ccccc1O` (centres undefined) gave CYP2C9 inhib 86.9, CYP2C19 act inactive, Cav32 inh inactive, Pyk2 oligo antag inactive, CYP2C19 inh 86.8 and CYP2C9 act inactive.
Screening O=C1C=C(Nc2ccc(O)cc2)CC(c2ccco2)C1 (centres undefined) returned Cav32 inh inactive and Pyk2 oligo antag inactive.
For CC1(C)CC(C#N)(N2CCOCC2)CCO1 (centres undefined) the results were CYP2C9 inhib inactive, CYP2C19 act inactive, Cav32 inh inactive, Pyk2 oligo antag inactive, CYP2C19 inh inactive and CYP2C9 act inactive.
For COC(=O)COc1ccc(=O)n(-c2ccccc2)n1 the results were CYP2C9 inhib inactive, CYP2C19 act inactive, Cav32 inh inactive, Pyk2 oligo antag inactive, CYP2C19 inh 62.7 and CYP2C9 act inactive.
For Cc1ccc(-n2nnnc2SCC(=O)Nc2nc(-c3ccc(F)cc3)cs2)cc1C the results were CYP2C9 inhib 51.5, CYP2C19 act inactive, Pyk2 oligo antag inactive, CYP2C19 inh inactive and CYP2C9 act inactive.
O=C(CN1C(=O)c2ccccc2S1(=O)=O)NCc1ccc2c(c1)OCO2 was read as Cav32 inh inactive and Pyk2 oligo antag inactive.
Screening COC(=O)C(CC(C)C)Oc1ccc2c(C)cc(=O)oc2c1 (centres undefined) returned CYP2C9 inhib 64.7, CYP2C19 act inactive, Cav32 inh inactive, Pyk2 oligo antag inactive, CYP2C19 inh inactive and CYP2C9 act inactive.
Nc1nc2c3ccccc3nc(C3CC3)n2n1 was read as CYP2C9 inhib inactive, CYP2C19 act inactive, Pyk2 oligo antag inactive, CYP2C19 inh inactive and CYP2C9 act inactive.
`Cc1cccc(NS(=O)(=O)Cc2ccccc2)n1` gave Cav32 inh inactive and Pyk2 oligo antag inactive.
`Cc1ccc2c(CSc3nc4ccccc4c(=O)n3CCCO)cc(=O)oc2c1C` gave CYP2C9 inhib 96, CYP2C19 act inactive, Pyk2 oligo antag inactive, CYP2C19 inh 68 and CYP2C9 act inactive.
